Test results: PubChem BioAssay AID1578 (Sanford-Burnham Center for Chemical Genomics, 2009)
The whole screen tested about 290,000 compounds, of which about 3,000 (1%) were called active. For the sample, actives were picked, then their nearest neighbours and some compounds at random. Values without a mark were called inactive. Cut-off read from the data, not from the text of the source: active = inhibition mostly above about 36% (no sharp cut-off); inactive = mostly below about 34%.

Assay: NOD1 signaling inhibitors, primary screen, cell-based, luminescence, uHTS (AID 1578);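 note: HEK-293T reporter cells stimulated with the NOD1 agonist gamma-tri-DAP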
Conditions: NOD1-driven NF-kB luciferase reporter cells, at 4 µM, active compounds read high

Structure (SMILES)	inhibition
CC(=O)NCC(=O)OC(C)C(=O)Nc1ccc(C(C)=O)cc1 (stereo unspecified)	-17.4%
O=C1CCCCN1CCC(=O)N1CCCC(N2CCN(c3ccccc3)CC2)C1 (stereo unspecified)	-1%
Cc1cccc(N2C(=O)C3C4C=CC(CC4)C3C2=O)c1 (stereo unspecified)	-21.6%
COC(=O)/C(N=Nc1cccc(C(F)(F)F)c1)=C(\C)O	1.3%
N#Cc1cc2ccccc2nc1SCC(=O)NC1CC1	-32.4%
NNC(=O)c1csc(COc2cc(Cl)cc(Cl)c2)n1	-9.6%
CCC(C)(C)NC(=O)C(c1ccc(OC)cc1)N(Cc1ccc(OC)cc1)C(=O)CCC(=O)Nc1cc(C)on1 (stereo unspecified)	-11.8%
O=C(N/N=C/c1ccc([N+](=O)[O-])o1)c1ccc(O)cc1	6.8%
CCOc1ccccc1NC(=S)NC(=O)C1CC1	65.9% (active)
Cc1ccc(-c2ccc(S(=O)(=O)NCC3CCCO3)cc2)cc1 (stereo unspecified)	47.8%
O=c1[nH]c2ccc(NC(=S)NC3CCCCC3)cc2[nH]1	0.4%
COC(=O)Nc1ccc2c(c1)N(C(=O)CCCl)c1ccccc1S2	3.3%
O=C(Nc1nnc(C(F)(F)F)s1)c1c(F)cccc1F	2%
COc1ccc(-c2[nH]ncc2CN2CCC(C(=O)N3CCOCC3)CC2)c(F)c1	-28.9%
COc1ccccc1NC(=S)N(CCN1CCOCC1)Cc1ccccc1F	-31.9%
Oc1ccc(Nc2ccnc3cc(Cl)ccc23)cc1	53.4% (active)
COc1ccc(C(=O)N2CCCC(C(=O)N3CCN(c4ccccc4)CC3)C2)cc1 (stereo unspecified)	2.5%
O=C(CN1CCOCC1)OCCCc1ccccc1	-23.1%
CCOC(=O)c1nn(-c2ccccc2)c2nnc(Cc3ccccc3)c(=O)n12	45.2%
CCOCc1c(C(=O)NC2=Nc3ccccc3NC(CC)=C2C(=O)OCC)oc2ccccc12	4.5%
CCn1ncc(Br)c1C(=O)NC1CCCCCCC1	-9%
COc1ccc(NCCC(O)c2ccc(Cl)cc2)cc1 (stereo unspecified)	-11.5%

Structure (SMILES)	inhibition
Oc1c(Br)cc(Br)cc1/C=N/NC(=S)N[C@H]1CC2C=CC1C2 (stereo partly specified)	47.8% (active)
COC(=O)c1ccc(CSc2cc(C)c3ccccc3n2)o1	-55.1%
Cc1ccccc1NC(=O)c1c(-c2ccccc2)noc1C	-7.9%
COc1cccc(OC)c1C(=O)Nc1cc(C)nn1-c1nc2ccccc2[nH]1	-24.9%
Cc1cc(=O)c2ccc(C(F)(F)F)cc2[nH]1	-14.1%
COc1ccc(C(=O)N/N=C/c2ccc(OC)c(COc3ccccc3)c2)cc1	3.5%
CCOC(=O)c1ccc(NC(=O)CSc2nc(N)c(NC(=O)c3ccc(Br)o3)c(=O)[nH]2)cc1	-26.5%
COc1ccc(C(=O)Nn2c(SCC(=O)NCC3CCCO3)nc3ccccc3c2=O)cc1 (stereo unspecified)	64.6% (active)
O=C(NCCc1ccccc1)c1cc2ncc(Br)cn2n1	-28.5%
CCOC(=O)CCNC(=O)N1CCCC(Cc2ccccc2)(C(=O)OCC)C1 (stereo unspecified)	-26.2%
COc1ccc(OC)c(Nc2nc(-c3c(C)nc4ncccn34)cs2)c1	-9.4%
Cc1ccc(OCc2nnc(SCC(N)=O)n2N)cc1	-1.8%
O=C(Cc1ccc(Cl)cc1Cl)Nc1ccncc1	42.8%
COc1ccc(CNC(=O)C(c2cccs2)N(Cc2ccco2)C(=O)Cc2cccs2)cc1 (stereo unspecified)	23.3%
COC(=O)Cc1ccc(NC(=O)c2ccc(NC(=O)c3ccco3)cc2)cc1	-16%
N#C/C(=C(/O)COC(=O)CCCNC(=O)c1ccc(Cl)cc1)c1nc2ccccc2[nH]1	86.4% (active)
Nc1nc(CCl)nc(Nc2ccccc2)n1	36.6%
COc1ccc(-n2c(-c3ccc(Cl)cc3)c[n+]3c2CCc2ccccc2-3)cc1	20.5%
CCn1c(O)c(C=Nc2ccccc2)sc1=O	-27.2%
Fc1c(F)c(F)c(N/N=C/c2c[nH]c3ccccc23)c(F)c1F	87.4% (active)
COc1ccc(C(C)=O)cc1CC(=O)Nc1ccccc1-c1ccccc1	-4.6%
Cc1cc(Oc2ccc(N)cn2)ccc1Cl	4.5%

Structure (SMILES)	inhibition
O=C1Nc2cccnc2N(C(=O)CCl)c2ccccc21	50.5% (active)
O=C1C2C3C=CC(CO)(O3)C2C(=O)N1c1ccc(-c2ccccc2)cc1 (stereo unspecified)	35.6%
COc1ccc(/C=C/C(=O)N2CCN(c3ccccn3)CC2)cc1	-37.3%
CCOC(=O)Cc1csc(NC(=O)CSc2ncnc3c2cnn3-c2ccccc2Cl)n1	-4.7%
COc1ccc(C2C(C(N)=O)=C(C)Nc3ncnn32)cc1 (stereo unspecified)	-4.5%
CCOc1ccc(/C=C/c2nc(C#N)c(NCCCN(C)C)o2)cc1	2.8%
CC(=O)c1cccc(NC(=O)Nc2ccc3c(c2)OCO3)c1	-20.8%
COc1cccc(CNC(C)(C)CO)c1OCc1ccc(Cl)cc1	-33%
COc1cccc(C2C(C#N)=C(N)Oc3cc(C)n(Cc4ccccn4)c(=O)c32)c1OC (stereo unspecified)	-19.6%
Cc1nn(-c2ccccc2Cl)c(Cl)c1/C=N/Nc1nc2ccccc2s1	87.9% (active)
O=C(Cn1ncc(Cl)c(Cl)c1=O)N1CCN(Cc2ccccc2)CC1	84.9% (active)
COc1ccc(S(=O)(=O)N(C)c2ccc(C(=O)Nc3c(C)n(C)n(-c4ccccc4)c3=O)cc2)cc1	-31.9%
Cc1ccc2c(c1)cc(CN(Cc1cccnc1)C(=O)c1ccccc1)c1nnnn12	-33.2%
Brc1ccc2ncnc(NCc3ccccc3)c2c1	93.1% (active)
Cc1ccc(S(=O)(=O)NCc2ccc(C(=O)N3CCN(c4ccccc4)CC3)cc2)cc1	15.5%
CC1(C)CN(c2cccc(Br)c2)C1=O	-15.6%
CC(C)(C)c1ccc(OCc2ccc(C(=O)NN)o2)cc1	-4.2%
O=C1CC(c2nc3ccccc3[nH]2)CN1Cc1ccccc1 (stereo unspecified)	-15%
C=CCn1c(CSc2ccccc2[N+](=O)[O-])n[nH]c1=S	-1.6%
CS(=O)(=O)c1nc(-c2ccc(Br)cc2)cc(-c2ccccc2)c1C#N	40.6%
Cc1ccc(-c2nc(CN3CCCC(C(=O)N4CCOCC4)C3)c(C)o2)cc1 (stereo unspecified)	-23.5%
C=C(CO)C1Cc2cc(C(C)=O)ccc2O1 (stereo unspecified)	-3.8%

Structure (SMILES)	inhibition
C#CCN1C(=O)C(O)(CC(=O)/C=C/c2ccco2)c2ccccc21 (stereo unspecified)	-14.4%
CCSc1nsc(NC(=O)Nc2ccccc2F)n1	-1.8%
Cc1onc(C(=O)NN)c1C(=O)Nc1ncc(C(F)(F)F)cc1Cl	-8.1%
Oc1csc(Cc2nc(-c3ccc(-c4ccccc4)cc3)cs2)n1	31.2%
O=C(NCc1ccccc1)C1CCC(CNS(=O)(=O)c2cccs2)CC1 (stereo unspecified)	-1.7%
CCOC(=O)C(c1ccccc1)C(Nc1ccc(F)cc1)c1ccccn1 (stereo unspecified)	-2%
NS(=O)(=O)c1ccc(CNC(=O)c2cccnc2Cl)cc1	-10.3%
O=c1ccc(Cl)n[nH]1	61.4% (active)
CCCOC1CCCN(C(=O)CCCn2nnnc2CN2CCOCC2)C1 (stereo unspecified)	10.3%
O=C(CN1CCN(c2ccccc2)CC1)Nc1ccc(Oc2ccccc2)cc1	-2.2%
COCCOC(=O)C1=C(C)Nc2cc(=O)[nH]c(=O)n2C1c1cccc([N+](=O)[O-])c1 (stereo unspecified)	5%
CCN1CCN(Cc2ccc(NC(=O)c3ccc(C)c(NC(=O)c4cccc(-c5cn[nH]c(=O)c5)c4)c3)cc2C(F)(F)F)CC1	72% (active)
N/C(=N\OCc1ccc([N+](=O)[O-])cc1)c1ccccn1	88.4% (active)
Cc1ccc2cc3cc(C(=O)NC4CCCCC4)oc3nc2c1	-36.4%
Cc1ccc(C(=O)N(Cc2cccnc2)Cc2cc3cc(C)ccc3n3nnnc23)cc1	52% (active)
O=S(=O)(C/C(=C/CO)S(=O)(=O)c1ccccc1)c1ccccc1	100% (active)
O=C(c1ccco1)N1CCN(C(=O)c2cc3c(s2)-c2ccccc2OC3)CC1	-13%
Cn1ccnc1C(=O)c1ccc(N)cc1	-32.6%
COc1cccc(-c2c[nH]c(=O)[nH]c2=O)c1	-6.8%
c1coc(CNc2nc(-c3ccncc3)cs2)c1	-35.7%
Cc1ccc(-n2c(C)cc(C3=NNC(=NC4CC4)SC3)c2C)cc1C	-21.7%
Nc1ccc(S(=O)(=O)Nc2nccc(/C=C/c3ccc([N+](=O)[O-])cc3)n2)cc1	14%

Structure (SMILES)	inhibition
CC(=O)c1nnn(-c2c(F)cccc2F)c1C	-11.8%
O=C(O)c1ccc(Oc2c(C(F)(F)F)oc3cc(O)ccc3c2=O)cc1	-31.7%
COc1cc2ncnc(NCc3ccco3)c2cc1OC	-1.4%
COc1ccc(C(=O)Nc2cc(OC)c(Cl)cc2OC)cc1	-33.1%
COc1ccc(C2CC(c3cccs3)=NN2c2nc(-c3ccccc3)cs2)cc1OC (stereo unspecified)	-16.1%
CCc1ccc(-c2cn3nc(C)c(C)nc3n2)cc1	76.1% (active)
O=C(N/N=C/C=C/c1ccccc1)c1cc(C2CC2)[nH]n1	0.1%
CC(c1ccccc1)n1c(N2CCNCC2)nc2c1c(=O)[nH]c(=O)n2C (stereo unspecified)	-36.1%
Cc1ccc(C(=O)N/C(=C\c2cccc([N+](=O)[O-])c2)C(=O)OCN2C(=O)c3ccccc3C2=O)cc1	-36.4%
Cc1cccc(N2CCN(C(=O)NC3CCCCC3)CC2)c1C	-19.6%
Cc1ccc(-n2cc(C(=O)O)c(=O)cc2C)c(C)c1	-25.8%
C=CCOc1ccc(C(=O)/C=C2/C(=O)Nc3ccccc32)cc1	1.1%
CCN1C(=O)/C(=C\N(C(C)=O)c2ccccc2)OC1=S	55.5% (active)
COc1ccc(OC)c2c1C(=O)C(Cl)=C(Cl)C2=O	93.8% (active)
O=C(CN1CCCC1)Nc1nnc(-c2cccs2)s1	74.9% (active)
NC(=O)CSc1nc(C23CC4CC(CC(C4)C2)C3)nc2ccccc12	58.4% (active)
C=CCNC(=O)c1oc2ccc(S(=O)(=O)N3CCC4(CC3)OCCO4)cc2c1C	-20.9%
COc1ccc(/C=N/NC(=O)C2C3CCCCC32)cc1OC (stereo unspecified)	-9.5%
